# Where a name gives a salt, the structure may show the parent alone.
# Tested on: Saccharomyces cerevisiae BY4741 SeMeCo community
# Test: z-score of subpopulation abundance vs DMSO median, subpopulation auxotrophic for UM; higher = larger share of this subpopulation than in DMSO controls
# Settings: 10 µM; 24 h; SM minimal medium; subpopulation (auxotrophy): UM
# Protocol: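 Fluorescent four-plasmid SeMeCo (self-establishing metabolically cooperating S. cerevisiae BY4741 community; plasmids pH-mRuby2, pL-mWasabi, pU-eCFP, pM-TagRFP657) was grown 24 h in minimal SM medium with each Selleck FDA-approved drug at 10 µM in 384-well plates. Cells were fixed and imaged by high-content confocal microscopy. For each auxotrophic subpopulation (and the prototroph), a z-score gives the deviation from the DMSO vehicle-control population median.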
row,SMILES,z-score of subpopulation abundance
1,CC(=O)N1CCN(c2ccc(OCC3COC(Cn4ccnc4)(c4ccc(Cl)cc4Cl)O3)cc2)CC1 (stereo not given) [Ketoconazole],-0.23
2,Nc1nc2[nH]cc(CCc3ccc(C(=O)N[C@@H](CCC(=O)O)C(=O)O)cc3)c2c(=O)[nH]1 [Pemetrexed],-7.46
3,C1N2CN3CN1CN(C2)C3 [Methenamine],0.8
4,Nc1ccc(S(N)(=O)=O)cc1 [Sulfanilamide],0.11
5,C[C@@H]1CC(=O)NN=C1c1ccc(NN=C(C#N)C#N)cc1 [Levosimendan],0.05
6,COc1ccnc(C[S+]([O-])c2nc3cc(-n4cccc4)ccc3[nH]2)c1C (stereo not given) [Ilaprazole],-1.96
7,O=C(Nc1cccc(C2=NCCN2)c1)Nc1cccc(C2=NCCN2)c1 [Imidocarb dipropionate],-0.26
8,CCCSc1ccc2[nH]c(NC(=O)OC)nc2c1 [Albendazole],0.26
9,Cc1onc(-c2ccccc2)c1-c1ccc(S(N)(=O)=O)cc1 [Valdecoxib],-0.64
10,CC1=C(C(=O)O)N2C(=O)[C@@H](NC(=O)[C@H](N)c3ccccc3)[C@H]2SC1 [Cephalexin],-0.17
11,COC(=O)Nc1nc2cc(C(=O)c3ccccc3)ccc2[nH]1 [Mebendazole],1.89
12,C[C@@H](O)[C@H]1C(=O)N2C(C(=O)O)=C(S[C@@H]3CN[C@H](C(=O)Nc4cccc(C(=O)O)c4)C3)[C@H](C)[C@H]12 [Ertapenem sodium],0.16
13,Oc1c(Br)cc(Br)c2cccnc12 [Broxyquinoline],6.77
14,O=[N+]([O-])c1ccc(O)c2ncccc12 [Nitroxoline],4.38
15,CC1(C)S[C@@H]2[C@H](NC(=O)Cc3ccccc3)C(=O)N2[C@H]1C(=O)O [Benzathine penicilline],-0.06
16,C#C[C@]1(O)CC[C@H]2[C@@H]3CCc4cc(OC5CCCC5)ccc4[C@H]3CC[C@@]21C [Quinestrol],-0.33
17,CCC(C)(C)C(=O)O[C@H]1C[C@@H](C)C=C2C=C[C@H](C)[C@H](CC[C@@H]3C[C@@H](O)CC(=O)O3)[C@H]21 [Simvastatin],0.62
18,Cc1cc(-n2c(=O)[nH]c(=O)n(C)c2=O)ccc1Oc1ccc(SC(F)(F)F)cc1 [Toltrazuril],-0.14
19,Clc1ccc(CCC(Cn2ccnc2)Sc2c(Cl)cccc2Cl)cc1 (stereo not given) [Butoconazole],0.29
20,C[n+]1ccccc1/C=N/O [Pralidoxime chloride],1.18

row,SMILES,z-score of subpopulation abundance
1,C[C@H]1NCc2cc(-c3ccc4c(=O)c(C(=O)O)cn(C5CC5)c4c3OC(F)F)ccc21 [Garenoxacin],-0.07
2,CCOc1cc(N)c(Cl)cc1C(=O)NCC1CN(Cc2ccc(F)cc2)CCO1 (stereo not given) [Mosapride Citrate],0.37
3,"C[C@@H](CN1CC(=O)NC(=O)C1)N1CC(=O)NC(=O)C1 [Dexrazoxane HCl (ICRF-187, ADR-529)]",0.22
4,CCOc1ccc2nc3cc(N)ccc3c(N)c2c1 [Ethacridine lactate monohydrate],-9.56
5,CC(=O)[O-].[K+] [Potassium acetate],-0.51
6,COc1ccc2c3c1O[C@H]1C[C@@H](O)C=C[C@@]31CCN(C)C2 [Galanthamine HBr],1.03
7,CC[C@@H](CO)NCCN[C@@H](CC)CO [Ethambutol 2HCl],1.23
8,CN(C)CCCN1c2ccccc2Sc2ccccc21 [Promazine hydrochloride],-0.02
9,O=C1CN(/N=C/c2ccc(-c3ccc([N+](=O)[O-])cc3)o2)C(=O)N1 [Dantrolene sodium],-2.91
10,C[C@]12CC[C@@H]3c4ccc(O)cc4CC[C@H]3[C@@H]1C[C@@H](O)[C@@H]2O [Estriol],-0.62
11,CC1(C)[C@H](C(=O)O)N2C(=O)C[C@H]2S1(=O)=O [Sulbactam],-0.39
12,COc1ccccc1N1CCN(CCCNc2cc(=O)n(C)c(=O)n2C)CC1 [Urapidil HCl],0
13,CCCc1nn(C)c2c(=O)[nH]c(-c3cc(S(=O)(=O)N4CCN(C)CC4)ccc3OCC)nc12 [Sildenafil],-0.73
14,NC[C@H]1O[C@H](O[C@H]2[C@H](O[C@@H]3O[C@H](CO)[C@@H](O)[C@H]3O)[C@@H](O)[C@H](N)C[C@@H]2N)[C@H](N)[C@@H](O)[C@@H]1O [Ribostamycin Sulfate],0.36
15,CC1(C)S[C@@H]2[C@H](NC(=O)[C@H](C(=O)O)c3ccsc3)C(=O)N2[C@H]1C(=O)O [Ticarcillin sodium],-0.45
16,CC1(C)S[C@@H]2[C@H](NC(=O)C(C(=O)O)c3ccccc3)C(=O)N2[C@H]1C(=O)O (stereo not given in full) [Carbenicillin disodium],-0.3
17,C#CCN(C)Cc1ccccc1 [Pargyline hydrochloride],-0.55
18,CC(C)c1c(C(=O)Nc2ccccc2)c(-c2ccccc2)c(-c2ccc(F)cc2)n1CC[C@@H](O)C[C@@H](O)CC(=O)O [Atorvastatin],1.48
19,CC[C@H]1OC(=O)C[C@@H](O)[C@H](C)[C@@H](O[C@@H]2O[C@H](C)[C@@H](O)[C@H](N(C)C)[C@H]2O)[C@@H](CCN2C[C@H](C)C[C@H](C)C2)C[C@@H](C)C(=O)/C=C/C(C)=C/[C@@H]1CO[C@@H]1O[C@H](C)[C@@H](O)[C@@H](OC)[C@H]1OC [Tilmicosin phosphate],-0.01
20,CN1CCOC(c2ccccc2)c2ccccc2C1 (stereo not given) [Nefopam HCl],0.37

# — the supplement of paper PMC8975748
